# Among all 360,000 compounds or so, about 2,400 (0.67%) were called active. The entries come from a sample that favours actives as a whole. Unmarked numbers belong to inactive results.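 Rule for the calls: active = activation above a run cutoff, the mean activation of all tested compounds plus 3 SD (cut at about 14% in these data); inactive = the rest.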
# Molecular target: 5-hydroxytryptamine receptor 2A (Mus musculus) (UniProt P35363)
# Assay: activation of mouse 5-HT2A receptor – cell-based, luminescence, primary screen (AID 624169);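 note: 0% = plate median of compound wells and 100% = 30 µM serotonin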
# Details: CHO-K1 mHTR2A beta-arrestin complementation, at 7.6 µM, hits give high values, percent of 30 µM serotonin response
# Sequence of 5-hydroxytryptamine receptor 2A (Mus musculus) (P35363 whole entry, looked up): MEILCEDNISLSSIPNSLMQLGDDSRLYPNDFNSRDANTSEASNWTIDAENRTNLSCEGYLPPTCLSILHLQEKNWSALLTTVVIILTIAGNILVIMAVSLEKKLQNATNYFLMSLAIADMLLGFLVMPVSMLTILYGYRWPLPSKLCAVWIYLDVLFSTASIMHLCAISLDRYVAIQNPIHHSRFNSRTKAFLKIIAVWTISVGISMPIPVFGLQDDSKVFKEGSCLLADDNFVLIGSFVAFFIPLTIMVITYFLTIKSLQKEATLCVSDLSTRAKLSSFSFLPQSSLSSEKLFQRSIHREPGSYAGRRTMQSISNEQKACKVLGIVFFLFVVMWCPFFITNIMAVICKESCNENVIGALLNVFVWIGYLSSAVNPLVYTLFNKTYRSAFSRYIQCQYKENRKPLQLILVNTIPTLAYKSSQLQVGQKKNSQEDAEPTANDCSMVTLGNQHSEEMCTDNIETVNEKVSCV
row,SMILES,activation
1,Cc1cc(C)n(S(=O)(=O)c2cccc([N+](=O)[O-])c2)n1,18.4% (active)
2,COc1cc(OC)cc(C(=O)NNC(=O)CCOc2ccccc2OC)c1,-0.14%
3,Cc1c(Br)c([N+](=O)[O-])nn1CC(=O)Nc1sc2c(c1C(=O)OC(C)C)CCC(C)C2 (centres undefined),2.43%
4,O=C1C2N=NN(CC(=O)N3N=C(c4cccc5ccccc45)CC3c3ccccc3)C2C(=O)N1c1ccccc1 (centres undefined),2.13%
5,CCOc1ccc(/C=C/C(=O)OCC(=O)c2ccccc2OC)cc1OC,-3.76%
6,O=C(NCCCN1CCCCCC1)C1CC(=O)N(C2CCCC2)C1 (centres undefined),2.65%
7,CC1=C(C(=O)N2CCOCC2)CC(CC(=O)NCC2CCCCC2)C(=O)N1Cc1ccc(F)cc1 (centres undefined),0.51%
8,Cc1ccc(CCNC(=O)CN2C(=O)CSc3ccc(S(=O)(=O)N4CCOCC4)cc32)cc1,-3.24%
9,CCN(CCCNC(=O)CCn1c(=O)[nH]c2ccsc2c1=O)c1ccccc1,2.47%
10,COC(=O)c1ccc(CN2C(=O)C(Cc3ccccc3)ON=C2c2ncccc2C)o1 (centres undefined),0.18%
11,CO/N=C/CC(=O)c1ccc(OC)cc1,21.9% (active)
12,OCC1(Cc2ccccc2)CCN(Cc2cc3ccccc3o2)CC1,19.6% (active)
13,CCOC(=O)[C@]12CCCC=C1N(Cc1ccc3c(c1)OCO3)C(=O)[C@H](CC(=O)N1CCN(C(=O)c3ccco3)CC1)C2,1.52%
14,O=C(COC(=O)CNC(=O)C1CCCCC1)NCc1ccccc1,4.87%
15,O=C1CCC(C(=O)Nc2ccc(OC(F)F)cc2)N1 (centres undefined),2.5%
16,Cc1cccc(CN2CCN(C3CN(Cc4cn(Cc5cc(C)cc(C)c5)nn4)S(=O)(=O)C3)CC2)c1 (centres undefined),19.3% (active)
17,CSc1ncnc2c1ncn2CCCNCc1cccs1,19.2% (active)
18,Cc1oc2cc([N+](=O)[O-])c(O)c([N+](=O)[O-])c2c1C(=O)c1ccc(Br)cc1,-3.12%
19,Oc1ccccc1C1=NN(c2ccccc2)C(c2ccccc2)C1 (centres undefined),5.22%
20,O=C(CSc1nncs1)NC1CCCc2ccccc21 (centres undefined),-0.06%
21,Cc1ccc(C)c(S(=O)(=O)N2CCN(c3ncnc4sccc34)CC2)c1,4.9%
22,COC(=O)[C@@]1(Cc2ccc(F)cc2)[C@H]2c3cc(C(=O)N(C)C)n(CCc4c[nH]c5ccc(OC)cc45)c3C[C@H]2CN1C(=O)c1ccccc1,19.8% (active)
23,Cc1ccc(/C=N/NC(=S)NC2CCCCC2)o1,4.42%
24,CC(C)NC(=O)CSc1nnc(COc2ccccc2Cl)o1,0.27%

row,SMILES,activation
1,CNCC(O)c1ccc(O)c(O)c1 (centres undefined),26.5% (active)
2,Cc1noc(C)c1S(=O)(=O)N(CC(=O)Nc1ccc2c(c1)OCCO2)c1ccc(C(C)C)cc1,18.8% (active)
3,CCCC(=O)N1c2ccc(-c3csc(N)n3)cc2CC1C (centres undefined),1.22%
4,CN1CCC(=O)N([C@H](CO)Cc2ccccc2)CC1,-5.13%
5,CCn1cc(C(=O)OCC(=O)Nc2cccc(C)c2)c(=O)c2ccc(C)nc21,20.9% (active)
6,CCOc1ccc(CN(Cc2ccco2)C(c2cccs2)c2nnnn2C(C)(C)C)cc1 (centres undefined),6.56%
7,O=C(Cc1ccccc1)n1nc(-c2ccccc2)nc1NCc1ccco1,17.4% (active)
8,CCOC(=O)c1cccc(NC(=O)CN(c2ccc(C)cc2)S(=O)(=O)c2c(C)noc2C)c1,4.56%
9,COC(=O)Cn1nc(-c2ccccc2)c2cc(Cl)ccc21,18.3% (active)
10,COC(=O)COc1ccc(C2NC(=O)NC(C)=C2C(=O)NCc2ccccc2)cc1OC (centres undefined),-4.71%
11,COc1ccccc1CNC(=O)Cn1c(=O)oc2cc(Cl)ccc21,-2.35%
12,O=C(CNC(=O)c1cc(=O)[nH]c2ccccc12)Nc1ccc(F)c(F)c1,-0.64%
13,CCc1cc(C(c2ccccc2OC)N2CCOCC2)c(NC(=O)c2ccccc2)s1 (centres undefined),-2.8%
14,CC(C)(C)NC(=O)C(=O)NCc1ccncc1,-5.23%
15,Cc1ccc(CN2CCN(/N=C/c3cccnc3)CC2)c(C)c1,-3.83%
16,CCOC(=O)c1cccc(NC(=O)C2CCCN(S(=O)(=O)c3cnc[nH]3)C2)c1 (centres undefined),9.95%
17,O=C(CN1CCOCC1)N1CCCc2c1c(=O)oc1ccc(OCc3ccccc3)cc21,-4.24%
18,COc1ccc(N)cc1NC(=O)CN1CCOCC1,-3.94%
19,C[C@H](O)[C@@H]1C(=O)N2CCc3ccc(N4CCOCC4)cc3[C@@H]2C[C@@H]1N(C)C(=O)C(C)(C)C,9.06%
20,C=CCNC(=O)CC12CC3CC(C1)CC(CC(=O)NCC=C)(C3)C2,-3.65%
21,O=C1CCCC(O)=C1C=NCCc1ccccc1,2.15%
22,COC(=O)c1ccc2nc(-c3ccccc3)c(Cc3ccc(OC)cc3C)n2c1,-0.62%
23,C=CCn1c(=NC(=O)c2ccc(S(=O)(=O)N3CCCC3)cc2)sc2cc(NC(C)=O)ccc21,1.21%
24,COC(=O)[C@]12CCCCC=C1N(Cc1ccc3c(c1)OCO3)C(=O)[C@H](CC(=O)N1CCOCC1)C2,2.87%

row,SMILES,activation
1,COc1cc2sc(C)nc2cc1C,-1.33%
2,COCCCN1C(=O)c2ccc(C(=O)Nc3ccc(OC)cc3OC)cc2C1=O,12.7%
3,Cc1ccc2nc(-c3ccncc3)cc(C(=O)Nc3ccncc3)c2c1,14.5% (active)
4,O=C(O)C1C2C=CC(O2)C1C(=O)Nc1ccccn1 (centres undefined),-3.53%
5,COc1ccccc1C(=O)NC(CCSC)C(=O)N1CCN(C(C)=O)CC1 (centres undefined),-3.47%
6,O=C1CC(c2cccc(Cl)c2)CC(O)=C1C=Nc1ccccc1 (centres undefined),20.8% (active)
7,C/C(CC(=O)NC(C)(C)C)=N\NC(=O)c1ccco1,5.46%
8,CC(C)CC1C(=O)N(Cc2cn(Cc3ccco3)nn2)CCS(=O)(=O)N1Cc1ccc(-c2ccc(Cl)c(Cl)c2)cc1 (centres undefined),-3.53%
9,Cc1nnc(C)c2c(C)n(N)c(C)c12,-1.02%
10,Cc1noc(C)c1COc1ccccc1C(=O)N(C)CC(=O)Nc1cccc(F)c1,-2.16%
11,Cn1cccc1C(=O)OCC(=O)c1ccc(Br)s1,-5.88%
12,COc1ccc(S(=O)(=O)NC(C)c2ccccc2)cc1C(=O)N1CCCCC1 (centres undefined),4.88%
13,N#Cc1c(-c2ccc(F)cc2)cc(C2CC2)nc1SCC(=O)c1cccs1,4.09%
14,Cc1nc2ccccc2nc1CC(O)(c1ccccc1)c1ccccc1,1.95%
15,O=C(c1cccs1)n1nc(NCc2ccccc2)nc1NCc1ccccc1,-1.74%
16,CCOCCCNC(=O)Cc1cc(=O)[nH]c(=O)[nH]1,20.9% (active)
17,Cc1ccccc1-n1nc(SCC(=O)O)sc1=S,-1.31%
18,Cc1ccc(C(=O)NC2CC(C)(C)NC(C)(C)C2)c(C)c1,3.41%
19,CCCCC(CC)CNC(=O)CCCCn1c(=O)[nH]c2ccsc2c1=O (centres undefined),15.6% (active)
20,CCCCN(CC)C(=O)c1ccc2c(c1)OCO2,1.68%
21,CN(c1ccccc1)S(=O)(=O)c1ccc(C(=O)N2CCN(c3ccccc3Cl)CC2)cc1,-7.83%
22,Cc1ccc2cc(CCNC(=O)c3ccc4c(c3)OCO4)c(=O)[nH]c2c1,5.29%
23,CC(C)NS(=O)(=O)c1ccc(NC(=O)C2CCCCC2)cc1,-5.58%
24,Nc1c(C(=O)O)cnn1-c1ccccc1,2.02%

row,SMILES,activation
1,CC1(C)CCSC(/C=C/c2ccccc2)=N1,-2.29%
2,O=C(COC(=O)CCOc1ccccc1)Nc1cc(S(=O)(=O)N2CCCCC2)ccc1Cl,2.8%
3,CC(C)(C)NC(=O)NC(=O)CN1CCC(Cc2ccccc2)CC1,0.69%
4,COC(=O)c1ccc(S(=O)(=O)NCc2ccccc2)n1C,-2.3%
5,Cc1ccc(Cn2cc(CN3CC(N4CCN(C)CC4)CS3(=O)=O)nn2)cc1 (centres undefined),-3.17%
6,CCOC(=O)c1cc(-c2sc(NC(=O)c3ccccc3)nc2C)n(Cc2ccccc2)n1,-1.51%
7,CC(=O)c1c(C)n([O-])c2ccccc2[n+]1=O,4.16%
8,COc1ccccc1/C=C/C(=O)NC(=S)N1CCOCC1,-0.42%
9,COc1ccc(/C=N/NC(=O)Cn2cc(C(F)(F)F)ccc2=O)cc1,-1.47%
10,COc1cc(NC(=O)COC(=O)c2cc(S(=O)(=O)N3CCOCC3)ccc2F)cc(OC)c1,2.06%
11,O=C(c1ccncc1)N1CCN(c2ccc3ccccc3n2)CC1,25.6% (active)
12,Cc1cccc(NC(=O)c2cc(S(=O)(=O)N3CCC4(CC3)OCCO4)ccc2F)c1,-2.45%
13,Cc1ccc(NC(=O)CSc2nnc(COc3ccccc3C)o2)cc1,40.1% (active)
14,C/C(CC(=O)NCc1ccc(Cl)cc1)=N\NC(=O)COc1ccc(C)cc1Br,-5.06%
15,CC(C)c1nc(CNC(=O)CC2C(=O)NCCN2Cc2ccoc2)cs1 (centres undefined),2.97%
16,Cc1ccc(C(=O)OCC(=O)N2CCCCCC2)cc1S(=O)(=O)N1CCOCC1,4.82%
17,O=C(Cc1ccccc1Cl)N1CCOCC1,-3.57%
18,CCCNC(=O)CCn1nc(-c2ccccc2)c2ccccc2c1=O,5.25%
19,COc1ccc(N2CCN(S(=O)(=O)c3cc4c5c(c3)C(C)C(=O)N5CCC4)CC2)cc1 (centres undefined),4.42%
20,COc1ccc(NS(=O)(=O)c2cc(C(=O)Nc3ccccc3C(=O)O)ccc2C)cc1,17.9% (active)
21,COC(=O)c1ccccc1NC(=O)C1CCN(S(=O)(=O)c2cc(OC)ccc2OC)CC1,-1.33%
22,COc1ccc(C2c3[nH]c4ccccc4c3C[C@H]3C(=O)N(CC(C)C)CC(=O)N23)c(OC)c1 (some centres undefined),26.6% (active)

# Source: PubChem BioAssay AID624169 (The Scripps Research Institute Molecular Screening Center, 2012)
